# Laboratory results published in the supplement of paper PMC8728848.
# The entries come from a sample that favours the strongest signals as a whole.
# B1: GST Gap3 (Streptococcus parasanguinis) (protein)
# chain: MTKQLISEIYWNEIRKGENYLYGSQIKFQEDLVNFYNPQLASGKPIVTFKSRTNYQGDRHSPDLPILIQGNRYLLEYQIDAVPANSFFLQLDFFNRQAEQIESIVLRNSGESFIFPKDTFTYTLTLMSAGCQSVTYQKFMIYDINDEEKKNHIVENRYLRELLPKDLDLVKNLIEYI
# Key:
# Test in all cases: glycan array binding signal (z-score within array); higher = stronger binding
# Conditions in all cases: glycan notation: IUPAC condensed, linker removed
# [1] = target: Fuc(a1-2)Gal(b1-3)GlcNAc(b1-3)[Fuc(a1-3)[Gal(b1-4)]GlcNAc(b1-6)]Gal(b1-4)Glc
# Procedure, shortened: (§1)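 The Consortium for Functional Glycomics database supplied 3228 glycan arrays, of which those lacking an available protein sequence were dropped. The binding signal, a within-array Z-score, was averaged across arrays of the same protein sequence and across linkers. Negative scores can be read as non-binding.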
# [2] = target: Fuc(a1-2)Gal(b1-3)[Fuc(a1-4)]GlcNAc(b1-2)Man(a1-3)[Fuc(a1-2)Gal(b1-3)[Fuc(a1-4)]GlcNAc(b1-2)Man(a1-3)]Man(b1-4)GlcNAc(b1-4)GlcNAc
# Procedure, shortened: as §1
# [3] = target: Fuc(a1-2)Gal(b1-4)GlcNAc(b1-2)Man(a1-3)[Fuc(a1-2)Gal(b1-4)GlcNAc(b1-2)Man(a1-6)]Man(b1-4)GlcNAc(b1-4)GlcNAc
# Procedure, shortened: as §1
# [4] = target: Fuc(a1-2)Gal(b1-4)GlcNAc(b1-2)Man(a1-3)[Fuc(a1-2)Gal(b1-4)GlcNAc(b1-2)Man(a1-6)]Man(b1-4)GlcNAc(b1-4)[Fuc(a1-6)]GlcNAc
# Procedure, shortened: as §1
# [5] = target: Fuc(a1-2)Gal(b1-4)GlcNAc(b1-3)[Fuc(a1-3)[Gal(b1-4)]GlcNAc(b1-6)]Gal(b1-4)Glc
# Procedure, shortened: as §1
# [6] = target: Fuc(a1-2)Gal(b1-4)GlcNAc(b1-6)GalNAc
# Procedure, shortened: as §1
# [7] = target: Fuc(a1-2)Gal6S(b1-3)GlcNAc6S
# Procedure, shortened: as §1
# [8] = target: Fuc(a1-2)Gal6S(b1-4)GlcNAc
# Procedure, shortened: as §1
# [9] = target: Fuc(a1-2)[Gal(a1-3)]Gal(b1-3)GlcNAc(b1-6)GalNAc
# Procedure, shortened: as §1
# [10] = target: Fuc(a1-2)[Gal(a1-3)]Gal(b1-4)GlcNAc(b1-2)Man(a1-3)[Fuc(a1-2)[Gal(a1-3)]Gal(b1-4)GlcNAc(b1-2)Man(a1-6)]Man(b1-4)GlcNAc(b1-4)GlcNAc
# Procedure, shortened: as §1
# [11] = target: Fuc(a1-2)[GalNAc(a1-3)]Gal(b1-4)GlcNAc(b1-3)[Fuc(a1-2)[GalNAc(a1-3)]Gal(b1-4)GlcNAc(b1-6)]GalNAc
# Procedure, shortened: as §1
# [12] = target: Fuc(a1-3)[Gal(b1-4)]GlcNAc(b1-3)GalNAc
# Procedure, shortened: as §1
# [13] = target: Gal(b1-3)GlcNAc(b1-3)Gal(b1-4)GlcNAc(b1-3)Gal(b1-4)GlcNAc(b1-2)[Gal(b1-3)GlcNAc(b1-3)Gal(b1-4)GlcNAc(b1-3)Gal(b1-4)GlcNAc(b1-6)]Man(a1-6)[Gal(b1-3)GlcNAc(b1-3)Gal(b1-4)GlcNAc(b1-3)Gal(b1-4)GlcNAc(b1-2)Man(a1-3)]Man(b1-4)GlcNAc(b1-4)[Fuc(a1-6)]GlcNAc
# Procedure, shortened: as §1
# [14] = target: Gal(b1-3)GlcNAc(b1-3)Gal(b1-4)GlcNAc(b1-6)[Gal(b1-3)GlcNAc(b1-3)]Gal(b1-4)Glc
# Procedure, shortened: as §1
# [15] = target: Gal(b1-3)GlcNAc(b1-6)GalNAc
# Procedure, shortened: as §1
# [16] = target: Gal(b1-3)[Fuc(a1-4)]GlcNAc(b1-2)Man(a1-3)[Gal(b1-3)[Fuc(a1-4)]GlcNAc(b1-2)Man(a1-6)]Man(b1-4)GlcNAc(b1-4)GlcNAc
# Procedure, shortened: as §1
# [17] = target: Gal(b1-4)GlcNAc(b1-2)[Gal(b1-4)GlcNAc(b1-6)]Man(a1-6)[GlcNAc(b1-4)][Gal(b1-4)GlcNAc(b1-2)[Gal(b1-4)GlcNAc(b1-4)]Man(a1-3)]Man(b1-4)GlcNAc(b1-4)[Fuc(a1-6)]GlcNAc
# Procedure, shortened: as §1
# [18] = target: Gal(b1-4)GlcNAc(b1-3)Gal(b1-4)GlcNAc(b1-3)Gal(b1-4)GlcNAc(b1-3)Gal(b1-4)GlcNAc(b1-2)[Gal(b1-4)GlcNAc(b1-3)Gal(b1-4)GlcNAc(b1-3)Gal(b1-4)GlcNAc(b1-3)Gal(b1-4)GlcNAc(b1-6)]Man(a1-6)[Gal(b1-4)GlcNAc(b1-3)Gal(b1-4)GlcNAc(b1-3)Gal(b1-4)GlcNAc(b1-3)Gal(b1-4)GlcNAc(b1-2)Man(a1-3)]Man(b1-4)GlcNAc(b1-4)[Fuc(a1-6)]GlcNAc
# Procedure, shortened: as §1
# [19] = target: Gal(b1-4)GlcNAc(b1-3)Gal(b1-4)[Fuc(a1-3)GlcNAc(b1-6)]Gal(b1-4)Glc
# Procedure, shortened: as §1
# [20] = target: Gal(b1-4)GlcNAc(b1-6)Gal(b1-4)GlcNAc(b1-6)GalNAc
# Procedure, shortened: as §1
# [21] = target: Gal3S(b1-4)[Fuc(a1-3)]Glc6S
# Procedure, shortened: as §1
# [22] = target: Gal3S(b1-4)[Fuc(a1-3)]GlcNAc
# Procedure, shortened: as §1
# GalNAc(b1-4)GlcNAc = target: GalNAc(b1-4)GlcNAc
# Procedure, shortened: as §1
# GalNAc4S6S(b1-4)GlcNAc = target: GalNAc4S6S(b1-4)GlcNAc
# Procedure, shortened: as §1
# Glc(a1-4)Glc = target: Glc(a1-4)Glc
# Procedure, shortened: as §1
# Glc(a1-6)Glc(a1-6)Glc = target: Glc(a1-6)Glc(a1-6)Glc
# Procedure, shortened: as §1
# Glc(b1-4)Glc = target: Glc(b1-4)Glc
# Procedure, shortened: as §1
# [23] = target: GlcNAc(a1-3)Gal(b1-4)GlcNAc
# Procedure, shortened: as §1
# [24] = target: GlcNAc(a1-4)Gal(b1-4)GlcNAc(b1-3)Gal(b1-4)[Fuc(a1-3)]GlcNAc(b1-3)Gal(b1-4)[Fuc(a1-3)]GlcNAc
# Procedure, shortened: as §1
# [25] = target: GlcNAc(a1-6)Gal(b1-4)GlcNAc
# Procedure, shortened: as §1
# [26] = target: GlcNAc(b1-3)Gal(b1-4)GlcNAc(b1-2)[GlcNAc(b1-3)Gal(b1-4)GlcNAc(b1-6)]Man(a1-6)[GlcNAc(b1-3)Gal(b1-4)GlcNAc(b1-2)Man(a1-3)]Man(b1-4)GlcNAc(b1-4)GlcNAc
# Procedure, shortened: as §1
# [27] = target: GlcNAc(b1-3)Gal(b1-4)GlcNAc(b1-3)Gal(b1-4)GlcNAc(b1-2)Man(a1-3)[GlcNAc(b1-3)Gal(b1-4)GlcNAc(b1-3)Gal(b1-4)GlcNAc(b1-2)Man(a1-6)]Man(b1-4)GlcNAc(b1-4)[Fuc(a1-6)]GlcNAc
# Procedure, shortened: as §1
# [28] = target: GlcNAc(b1-3)Gal(b1-4)GlcNAc(b1-3)[GlcNAc(b1-3)Gal(b1-4)GlcNAc(b1-3)]GalNAc
# Procedure, shortened: as §1
# [29] = target: GlcNAc6S(b1-3)Gal(b1-4)GlcNAc
# Procedure, shortened: as §1
# Man(a1-2)Man(a1-3)Man = target: Man(a1-2)Man(a1-3)Man
# Procedure, shortened: as §1
# [30] = target: Man(a1-2)Man(a1-6)[Man(a1-3)]Man(a1-6)[Man(a1-2)Man(a1-2)Man(a1-3)]Man
# Procedure, shortened: as §1
# [31] = target: Man(a1-3)[Man(a1-6)]Man(a1-6)[Man(a1-3)]Man
# Procedure, shortened: as §1
# MurNAc(b1-4)GlcNAc = target: MurNAc(b1-4)GlcNAc
# Procedure, shortened: as §1
# [32] = target: Neu5Ac(a2-3)Gal(b1-3)GalNAc(b1-3)Gal(b1-4)GlcNAc
# Procedure, shortened: as §1
# [33] = target: Neu5Ac(a2-3)Gal(b1-3)GlcNAc(b1-2)Man(a1-3)[Neu5Ac(a2-3)Gal(b1-3)GlcNAc(b1-2)Man(a1-6)]Man(b1-4)GlcNAc(b1-4)GlcNAc
# Procedure, shortened: as §1
# [34] = target: Neu5Ac(a2-3)Gal(b1-3)[GlcNAc(b1-6)]GalNAc
# Procedure, shortened: as §1
# [35] = target: Neu5Ac(a2-3)Gal(b1-4)GlcNAc(b1-2)Man(a1-3)[GlcNAc(b1-4)][Neu5Ac(a2-3)Gal(b1-4)GlcNAc(b1-2)Man(a1-6)]Man(b1-4)GlcNAc(b1-4)GlcNAc
# Procedure, shortened: as §1
# [36] = target: Neu5Ac(a2-3)Gal(b1-4)GlcNAc(b1-2)Man(a1-3)[Neu5Ac(a2-3)Gal(b1-4)GlcNAc(b1-2)Man(a1-6)]Man(b1-4)GlcNAc(b1-4)[Fuc(a1-6)]GlcNAc
# Procedure, shortened: as §1
# [37] = target: Neu5Ac(a2-3)Gal(b1-4)GlcNAc(b1-3)[Neu5Ac(a2-3)Gal(b1-4)GlcNAc(b1-6)]GalNAc
# Procedure, shortened: as §1
# [38] = target: Neu5Ac(a2-3)Gal(b1-4)GlcNAc(b1-6)[Gal(b1-3)]GalNAc
# Procedure, shortened: as §1
# [39] = target: Neu5Ac(a2-3)Gal(b1-4)[Fuc(a1-3)]GlcNAc(b1-3)Gal
# Procedure, shortened: as §1
# [40] = target: Neu5Ac(a2-3)Gal(b1-4)[Fuc(a1-3)]GlcNAc(b1-6)[Neu5Ac(a2-3)Gal(b1-3)]GalNAc
# Procedure, shortened: as §1
# [41] = target: Neu5Ac(a2-3)Gal6S(b1-4)[Fuc(a1-3)]GlcNAc
# Procedure, shortened: as §1
# Neu5Ac(a2-3)GalNAc = target: Neu5Ac(a2-3)GalNAc
# Procedure, shortened: as §1
# [42] = target: Neu5Ac(a2-6)Gal(b1-4)GlcNAc(b1-2)Man(a1-6)[GlcNAc(b1-2)Man(a1-3)]Man(b1-4)GlcNAc(b1-4)GlcNAc
# Procedure, shortened: as §1
# [43] = target: Neu5Ac(a2-6)GlcNAc(b1-4)GlcNAc
# Procedure, shortened: as §1
# [44] = target: Neu5Ac(a2-8)Neu5Ac(a2-8)Neu5Ac
# Procedure, shortened: as §1
# [45] = target: Neu5Gc(a2-3)Gal(b1-4)GlcNAc
# Procedure, shortened: as §1
binder,measurement,setting,value
B1,glycan array binding signal (z-score),[1],-0.027
same,glycan array binding signal (z-score),[2],2.3
same,glycan array binding signal (z-score),[3],3.16
same,glycan array binding signal (z-score),[4],-0.105
same,glycan array binding signal (z-score),[5],-0.573
same,glycan array binding signal (z-score),[6],-0.108
same,glycan array binding signal (z-score),[7],2.06
same,glycan array binding signal (z-score),[8],-0.073
same,glycan array binding signal (z-score),[9],-0.112
same,glycan array binding signal (z-score),[10],0.383
same,glycan array binding signal (z-score),[11],-0.377
same,glycan array binding signal (z-score),[12],0.287
same,glycan array binding signal (z-score),[13],4.03
same,glycan array binding signal (z-score),[14],0.052
same,glycan array binding signal (z-score),[15],0.002
same,glycan array binding signal (z-score),[16],3.61
same,glycan array binding signal (z-score),[17],0.228
same,glycan array binding signal (z-score),[18],2.32
same,glycan array binding signal (z-score),[19],-0.093
same,glycan array binding signal (z-score),[20],-0.125
same,glycan array binding signal (z-score),[21],1.61
same,glycan array binding signal (z-score),[22],-0.723
same,glycan array binding signal (z-score),GalNAc(b1-4)GlcNAc,0.123
same,glycan array binding signal (z-score),GalNAc4S6S(b1-4)GlcNAc,-0.267
same,glycan array binding signal (z-score),Glc(a1-4)Glc,3.14
same,glycan array binding signal (z-score),Glc(a1-6)Glc(a1-6)Glc,0.005
same,glycan array binding signal (z-score),Glc(b1-4)Glc,-0.381
same,glycan array binding signal (z-score),[23],-0.406
same,glycan array binding signal (z-score),[24],2.24
same,glycan array binding signal (z-score),[25],0.544
same,glycan array binding signal (z-score),[26],3.45
same,glycan array binding signal (z-score),[27],0.269
same,glycan array binding signal (z-score),[28],-0.518
same,glycan array binding signal (z-score),[29],-0.145
same,glycan array binding signal (z-score),Man(a1-2)Man(a1-3)Man,-0.273
same,glycan array binding signal (z-score),[30],-0.335
same,glycan array binding signal (z-score),[31],-0.516
same,glycan array binding signal (z-score),MurNAc(b1-4)GlcNAc,-0.582
same,glycan array binding signal (z-score),[32],-0.123
same,glycan array binding signal (z-score),[33],-0.211
same,glycan array binding signal (z-score),[34],-0.638
same,glycan array binding signal (z-score),[35],-0.195
same,glycan array binding signal (z-score),[36],2.2
same,glycan array binding signal (z-score),[37],-0.511
same,glycan array binding signal (z-score),[38],-0.323
same,glycan array binding signal (z-score),[39],-0.462
same,glycan array binding signal (z-score),[40],3.62
same,glycan array binding signal (z-score),[41],0.06
same,glycan array binding signal (z-score),Neu5Ac(a2-3)GalNAc,-0.101
same,glycan array binding signal (z-score),[42],-0.269
same,glycan array binding signal (z-score),[43],-0.465
same,glycan array binding signal (z-score),[44],0.585
same,glycan array binding signal (z-score),[45],-0.209
